The results in this text go back to PubChem BioAssay (NCI).

The structures appear in SMILES notation. About 83,000 compounds went through this panel and 20% of them were active in at least one assay; those are over-represented in the sample as a whole.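 Results are percent growth after 48 hours of single-concentration exposure. 100 means growth as in untreated cells, lower positive values show inhibition; negative values down to -100 show cell death.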 A number with no mark means an inactive call. Calls of active or inactive are those of the source. The calls were made as follows: active = growth percent below 10; inactive = the rest.

In the assay the test system is HL-60(TB) leukemia. Nature of the assay: NCI-60 one-dose screen, 48 h (100 = growth as untreated, 0 = no growth, -100 = all killed). The settings on record: 10 µM unless noted.
Consider `C=C(C)[C@@H]1CC[C@]2(C(=O)N3CCN(C)CC3)CC[C@]3(C)[C@H](CC[C@@H]4[C@@]5(C)CC(CCCNC(C)=O)(CCCNC(C)=O)[C@H](OC(C)=O)C(C)(C)[C@@H]5CC[C@]43C)[C@@H]12`, for which the growth is 94%. With `O=C(CCSc1nnc2n(Cc3ccccc3)c(=O)c3c4c(sc3n12)CCCC4)N1CCN(c2ccccc2)CC1`, the growth is 106%. The value for `O=C(/C=C/c1ccc([N+](=O)[O-])o1)NNC(=O)c1cc2ccccc2cc1O` was 1.21% (active); that for `CC(/C=N/NC(N)=S)Cc1ccc(C(C)C)cc1` (stereo not given) was 44.3%. To `O=C(/C=C/C12c3ccccc3C(c3ccccc31)C1C(=O)NC(=O)C12)c1ccc(Cl)cc1Cl` (stereo not given) belongs -8.27% (active); to `CC(=O)CC(c1cccs1)c1c(-c2ccccc2)[nH]c2ccccc12` (stereo not given), 99.8%.

Consider `Cc1ccc(-c2cc(-c3ccc(C)cc3)nc(NCCNc3ccnc4cc(Cl)ccc34)n2)cc1`, for which the growth is -44.6% (active).

For `Clc1cc(Cl)c(Cl)nn1`, the growth was 69.7%. In the case of `COc1cc2c(cc1O)CCN1C[C@@H](CC(C)C)[C@@H](O)C[C@@H]21`, the growth was 73.7%. As to `Nc1ccccc1NC(=O)c1ccc(CN2CCC/C(=C\c3ccccn3)C2=O)cc1`, the growth is -18% (active). Turning to `CCOC(=O)C(Cc1cc(I)c(O)c(I)c1)NC(=O)c1ccccc1` (stereo not given), the growth was 90.2%. Take `COc1ccc(/C=C/C(=O)c2cc3c(N)c(C(=O)Nc4ccc(OC)cc4)sc3nc2C)cc1`: the growth is 2.26% (active).

As for `CN1C(=O)NC(c2ccc3c(c2)OCO3)C=C1c1ccccc1` (stereo not given), the growth is 99%.

Take `CC(C)(C)c1nn(-c2ccccc2)c2c1CC1(CN2Cc2ccc(Cl)cc2)C(=O)c2ccccc2C1=O`: the growth is 90.8%. In the case of `O=C(O)c1occ(Cl)c1Cl`, the growth was 75.3%. Take `CCCC(F)C(=O)O` (stereo not given): the growth is 97.3%. In the case of `Cn1ccnc1C(=O)/C=C/c1ccccc1`, the growth is 8.05% (active). The value for `CCN(Cc1cccc(S(=O)(=O)[O-])c1)c1ccc(C(=C2C=CC(=[N+](CC)Cc3cccc(S(=O)(=O)O)c3)C=C2)c2ccccc2S(=O)(=O)O)cc1` was 104%.

Turning to `CC/C=C\C[C@H](O)C/C=C1/C(=O)C=C[C@@H]1C/C=C\CCCC(=O)NC(C)C`, the growth is -28.2% (active). Regarding `Nc1nc(N)c2c(n1)NC(c1ccccc1)C1CCc3ccccc3C1=N2` (stereo not given), the growth is -11.2% (active).

Consider `C#CCn1c2c(c3ccccc31)C[C@]1(C)[C@H]3CC[C@@H]4[C@@H]5C(=CCC[C@H]5C(=C)C)CC[C@@]4(C)[C@]3(C)CC[C@H]1C2(C)C`, for which the growth is 101%.

Turning to `COc1ccc(C(=O)C(CN(C)C)c2ccccc2)cc1` (stereo not given), the growth is 3.71% (active). In the case of `Cn1cc(-c2csc(-c3cn(C)c4ncccc34)n2)c2cc(Br)cnc21`, the growth was 83.1%.

In the case of `COc1cccc2cc(N(C)c3nc(C)nc4c3CCC4)ccc12`, the growth was -8.85% (active).

For the molecule `CCCCCCn1c(-c2ccc(C(=O)O/N=C(\N)c3ccc4ccccc4c3)cc2)nc(-c2ccccc2)c1-c1ccccc1`, the growth is 2.97% (active). The value for `O=C1c2cccc3cccc(c23)C(=O)N1Nc1nc(N2CCOCC2)nc(N2CCN(c3ccccc3)CC2)n1` was 56.3%; that for `CS(=O)(=O)c1nccc(-c2c(-c3ccc(OCCc4ccccc4)cc3)nc3sccn23)n1` was 89.5%; that for `CCCCCCCCc1ccc(CCC(N)(CO)CO)cc1` was -14.1% (active). For the molecule `CC1(C)CC(=O)C2=C(C1)OC1=C(C(=O)CC(C)(C)C1)C2c1ccc(OCc2cn(-c3ccc(F)cc3F)nn2)cc1`, the growth was 42.2%.

In the case of `CC1=C(C(=O)OCC2CCN(C(=O)OC(C)(C)C)CC2)[C@H](c2cccc(Br)c2)C2=C(CC(C)(C)CC2=O)N1`, the growth is -17.1% (active). On to `N#Cc1c(N)nc(NCCO)nc1-c1ccc(F)cc1`, for which the growth is 93.6%. `O[C@@H](c1cc(C(F)(F)F)nc2c(C(F)(F)F)cccc12)[C@H]1CCCCN1`: the growth is 59.4%. With `CCOC(=O)Nc1ccc2c(c1)/C(=N\NC(=S)NC)c1ccccc1-2`, the growth was 103%. For the molecule `CCN(CC)c1ccc(/C=N\NC(=O)/C=C/C=C/c2ccc3c(c2)OCO3)c(O)c1`, the growth is 2.66% (active).

`O=C(Nc1cccc(Cn2c(=O)[nH]c3ccc(Oc4ncccn4)cc3c2=O)c1)c1cc(Cl)cc(Cl)c1`: the growth was 98.5%. On to `Cn1cc(-c2csc(-c3ccccc3)n2)c2cccnc21`, for which the growth was 3.19% [100 µM] (active).

Consider `C=C(C)COC(=O)c1ccccc1C(=O)OCC1(C)CO1` (stereo not given), for which the growth is 133%.

For the molecule `O=C1/C(=C/c2ccccc2)CN(CCC(=O)N2C/C(=C\c3ccccc3)C(=O)/C(=C/c3ccccc3)C2)C/C1=C\c1ccccc1`, the growth was 48%.

Take `COc1ccc(C2=C(c3cccc(OC)c3)C(=O)c3ccc(C)nc3C2=O)cc1`: the growth is 41.1%. To `COC1(CC[C@@H](C)COC2OC(CO)C(O)C(O)C2O)O[C@H]2C[C@H]3[C@@H]4CC=C5C[C@@H](OC6OC(CO)C(OC7OC(C)C(O)C(O)C7O)C(O)C6OC6OC(C)C(O)C(O)C6O)CC[C@]5(C)[C@H]4CC[C@]3(C)[C@H]2[C@@H]1C` (stereo not given in full) belongs 27.1%.
